Shown are actives, neighbours in structure and some others; about 5% of the full set was active somewhere.
Vaccinia Venus – vaccinia inhibition (Venus reporter). Vaccinia virus Venus reporter expression, fluorescence. Potency, µM (doses to about 36.5 µM), for inactives: at the highest dose activity change, negative = inhibition, usual class: inhibitors. 330,000 tested, 0.46% active. AID 720580; calls by dose curve; tested in A549 cells; note: potency is the fitted concentration of half-maximal effect; nearly all actives have a fitted effect of over 30% in size
TbPYK inhibitor – T. brucei pyruvate kinase inhibition; Q57TT1; TbPYK enzyme, Kinase-Glo Plus ATP luminescence, 45 min; Potency, µM (top dose mostly 76.8 µM), for the others: at the highest dose activity, negative = inhibition, hits mostly inhibitors; 410,000 tested, 0.12% active; AID 624173; note: potency is the fitted concentration of half-maximal effect; nearly all actives have a fitted effect of over 50% in size
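In this concentration-response screen, enzyme-free wells defined baseline while DMSO plates tracked drift. Each reaction combined TbPYK, substrate, compound and 130 uM ADP for 45 min at room temperature. Kinase-Glo Plus luminescence gave the signal.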
Vaccinia mCherry – vaccinia inhibition (mCherry reporter) | Vaccinia virus mCherry reporter infection, fluorescence | Potency, µM (highest dose often 36.5 µM), for the others: at the highest dose activity change, negative = inhibition, usual class: inhibitors | 310,000 tested, 0.63% active; calls by dose curve; tested in A549 cells; note: potency is the fitted concentration of half-maximal effect; nearly all actives have a fitted effect of over 35% in size
LmPK inh – inhibitors of Leishmania mexicana pyruvate kinase | 290,000 tested, 0.37% active | Potency, µM (titrated, usually from 57.5 µM), for the others: at the top dose activity change, negative = inhibition, most hits filed as inhibitors | purified LmPK, Kinase-Glo ATP luminescence, 1 h; note: potency is the fitted concentration of half-maximal effect
Target sequence (Q27686 whole entry, looked up): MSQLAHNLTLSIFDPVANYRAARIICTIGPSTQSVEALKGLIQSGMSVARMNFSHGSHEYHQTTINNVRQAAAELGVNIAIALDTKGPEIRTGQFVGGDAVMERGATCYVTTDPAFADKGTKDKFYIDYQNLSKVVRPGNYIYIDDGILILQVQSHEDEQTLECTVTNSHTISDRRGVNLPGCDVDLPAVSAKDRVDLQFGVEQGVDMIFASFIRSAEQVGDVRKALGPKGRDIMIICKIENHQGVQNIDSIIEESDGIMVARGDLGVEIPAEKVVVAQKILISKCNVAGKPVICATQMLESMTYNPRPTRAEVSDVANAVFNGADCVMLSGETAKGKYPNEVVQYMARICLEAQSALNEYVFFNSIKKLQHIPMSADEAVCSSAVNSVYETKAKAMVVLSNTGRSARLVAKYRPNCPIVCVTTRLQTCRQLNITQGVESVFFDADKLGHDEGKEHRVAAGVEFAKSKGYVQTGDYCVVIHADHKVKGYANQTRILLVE
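0.1 nM LmPK, 0.5 mM PEP, 0.1 mM ADP; 50 mM imidazole pH 7.2, 7 mM MgCl2, 50 mM KCl; 1 h RT. Kinase-Glo luminescence readout, normalized to no-enzyme (full inhibition) and uninhibited wells.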
HCMV antiviral – inhibitors of human cytomegalovirus. HFF cells, HCMV-luciferase reporter, 72 h; hits give low values. activity change, negative = inhibition, % at 57.5 µM. 410,000 tested, 4.5% active. AID 1259415; in the data active = activity change below about -60%; inconclusive = no clear call, values can overlap the other calls; inactive = above about -39%
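Screen run at 2 compound doses on HFFs infected with reporter HCMV, MOI 1 PFU/cell. Luciferase activity from cell lysates at 72 h post infection gave inhibition relative to buffer-only and Salinomycin wells.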
* hit, by the source's call; ! = a repeat was not active; [ ] = another dose, or the depositor's remark. Unless noted, calls come from the whole dose curve; as a rule, active = well fitted curve in the direction sought with a large enough effect; inconclusive = small, poorly fitted or top-dose-only effect, or another doubt; inactive = no such curve, though single readings can be large; an effect the other way counts as inactive or inconclusive. % is set by controls: 0 for no effect and ±100 for the full control effect.

For Cc1csc(SCC(=O)N2CCN(S(=O)(=O)c3ccccc3)CC2)n1 the results were Vaccinia Venus -11.9%, TbPYK inhibitor 0.6%, Vaccinia mCherry -26.9%, LmPK inh -6.9% and HCMV antiviral -26.9.
Screening COc1ccc(NC(=O)C2CC(=O)N(CCc3ccc(Cl)cc3)C2)cc1 (stereo unspecified) returned Vaccinia Venus -23.2%, TbPYK inhibitor 5.3%, Vaccinia mCherry -2.2%, LmPK inh 4.8% and HCMV antiviral -86.4*.
`COc1ccccc1N1CCN(CCCn2c(=S)[nH]c3ccccc3c2=O)CC1` gave Vaccinia Venus -9.9%, TbPYK inhibitor -0.5%, Vaccinia mCherry inactive, LmPK inh -2.4% and HCMV antiviral inconclusive.
`O=C(O)c1ccc2c(c1)C(=O)N(NC(=O)c1ccccc1)C2=O` gave Vaccinia Venus inconclusive, TbPYK inhibitor -1.6%, Vaccinia mCherry inconclusive, LmPK inh -0.3% and HCMV antiviral 19.1.
Screening O=C(NCc1cccs1)c1ccc(Cn2c(SCc3ccc(F)cc3)nc3cccnc32)cc1 returned Vaccinia Venus -22.0%, TbPYK inhibitor -1.9%, Vaccinia mCherry -27.6% and HCMV antiviral -63.0*.
Screening C=CC(=O)N1C/C(=C/c2ccc(F)cc2)C(=O)/C(=C\c2ccc(F)cc2)C1 returned Vaccinia Venus 7.94µM*, TbPYK inhibitor -9.1%, Vaccinia mCherry inconclusive and HCMV antiviral -100.2*.
`O=C(CCl)N1CCN(S(=O)(=O)c2ccc3ccccc3c2)CC1` gave Vaccinia Venus -4.3%, TbPYK inhibitor 0.8%, Vaccinia mCherry inactive, LmPK inh -9.2% and HCMV antiviral -97.9*.
CCN(C(=O)C1CCCN(c2ncnc3c2nc2n3CCCCC2)C1)c1cccc(Cl)c1 (stereo unspecified) was read as Vaccinia Venus -19.9%, TbPYK inhibitor 0.0%, Vaccinia mCherry -25.4%, LmPK inh 3.6% and HCMV antiviral -86.7*!.
COC(=O)[C@]12CCCCC=C1N(Cc1ccc3c(c1)OCO3)C(=O)[C@H](CC(=O)N1CCCC1)C2 was read as Vaccinia Venus 11.3%, Vaccinia mCherry 20.0% and HCMV antiviral 14.6.
`CN(C)c1cc[n+](CC(=O)Nc2c(Cl)cc(Cl)cc2Cl)cc1` gave Vaccinia Venus -18.2%, TbPYK inhibitor 6.9%, Vaccinia mCherry inactive, LmPK inh -2.9% and HCMV antiviral -67.5*.
For O=C(NNC(=O)c1ccc(NC(=O)c2ccccc2)cc1)Nc1ccccc1 the results were TbPYK inhibitor 0.4%, LmPK inh -1.9% and HCMV antiviral -61.8*.
CCOc1ccc(C(=O)NC2CCN(C(=S)NCc3ccco3)CC2)cc1 was read as Vaccinia Venus -19.0%, TbPYK inhibitor 6.6%, Vaccinia mCherry inactive, LmPK inh 1.8% and HCMV antiviral -17.4.
COc1ccc2c(c1)sc1nc(-c3ccccc3)cn12 was read as Vaccinia Venus -26.6%, TbPYK inhibitor inconclusive, Vaccinia mCherry -19.4%, LmPK inh 12.6µM* and HCMV antiviral -97.9*.
CCCNC(=O)C1(C)CCN(C(=O)COc2ccc(Cl)cc2Cl)C1 (stereo unspecified) was read as Vaccinia Venus -7.2%, TbPYK inhibitor 5.7%, Vaccinia mCherry inactive and HCMV antiviral -25.1.
`O=[N+]([O-])c1ccc(O)c(Nc2ncnc3ccccc23)c1` gave TbPYK inhibitor -2.1%, LmPK inh 7.2% and HCMV antiviral 53.0.
For CCOC(=O)[C@]12Cc3cc(OC)ccc3[C@H]1N(C1CCCCC1)C(=O)c1cc(OC)ccc12 the results were Vaccinia Venus inconclusive, TbPYK inhibitor -1.9%, Vaccinia mCherry inconclusive and HCMV antiviral -98.3*.
CCC(C(=O)NCCC1=CCCCC1)n1nc(C)c2c(C)n(-c3ccccc3)nc2c1=O (stereo unspecified) was read as Vaccinia Venus -18.5%, TbPYK inhibitor 2.5%, Vaccinia mCherry -0.6%, LmPK inh -2.5% and HCMV antiviral -29.1.
For C[C@@H]1CN([C@H](C)CO)C(=O)c2c(c3ccccc3n2C)-c2ccccc2CO[C@H]1CN(C)Cc1cccc(C(=O)O)c1 the results were Vaccinia Venus -6.4%, TbPYK inhibitor 12.4%, Vaccinia mCherry -25.6% and HCMV antiviral 22.2.
For C=CCn1c(=S)[nH]c2ccc(Br)cc2c1=O the results were Vaccinia Venus -15.6%, TbPYK inhibitor -3.3%, Vaccinia mCherry -2.5%, LmPK inh -9.9% and HCMV antiviral -60.7*.
`CC1CN(S(=O)(=O)c2cccc(C(=O)NCc3ccccn3)c2)CC(C)O1` (stereo unspecified) gave TbPYK inhibitor 5.7% and HCMV antiviral -24.3.
Screening Cc1cccc2cc(CN(Cc3ccc(F)cc3)C(=O)N3CCOCC3)c(=O)[nH]c12 returned Vaccinia Venus -9.9%, TbPYK inhibitor 3.7%, Vaccinia mCherry -17.5%, LmPK inh 3.2% and HCMV antiviral 25.3.
For Cc1ccc(C)c(CN2C(=O)c3ccccc3S(=O)c3ccc(C(=O)N4CCC(C)CC4)cc32)c1 (stereo unspecified) the results were Vaccinia Venus -13.8%, TbPYK inhibitor -4.0%, Vaccinia mCherry -22.9% and HCMV antiviral inconclusive.
CCOC(=O)c1c(C)n(-c2ccc(OC)cc2)c2ccc(O)c(CN(C)C)c12 was read as Vaccinia Venus -27.7%, TbPYK inhibitor -5.5%, Vaccinia mCherry inconclusive, LmPK inh 1.8% and HCMV antiviral inconclusive.
COc1cccc(-c2nc3ccc([N+](=O)[O-])cc3o2)c1 was read as Vaccinia Venus -6.5%, TbPYK inhibitor 1.4%, Vaccinia mCherry inactive, LmPK inh inconclusive and HCMV antiviral -79.1*.
`O=C(CS(=O)(=O)c1ccc(F)cc1)Nc1nnc(-c2cccs2)o1` gave Vaccinia Venus -0.8%, TbPYK inhibitor -2.6%, Vaccinia mCherry -1.3% and HCMV antiviral -20.7.
`Cc1ccc(Cl)cc1N1CCN(C(=O)c2cnn(-c3ccc(Cl)cc3)c2C2CCNCC2)CC1` gave Vaccinia Venus -19.6%, TbPYK inhibitor -7.8%, Vaccinia mCherry -25.1% and HCMV antiviral -101.3*.
Screening FC(F)(F)c1ccc(-c2ccc3c(c2)CNCc2cnnn2-3)cc1 returned Vaccinia Venus -2.5%, TbPYK inhibitor -1.6%, Vaccinia mCherry inactive and HCMV antiviral 2.6.
COc1cccc(C(=O)Nc2ccc3c(c2)CCCN3C(=O)c2cccs2)c1OC was read as Vaccinia Venus -14.5%, TbPYK inhibitor 0.0%, Vaccinia mCherry -6.6%, LmPK inh -1.0% and HCMV antiviral -32.7.
For COc1cccc(/C=N/NC(=O)c2cc(-c3ccccn3)nc3ccccc23)c1O the results were Vaccinia Venus inconclusive, TbPYK inhibitor -1.7%, Vaccinia mCherry 1µM* and HCMV antiviral -63.2*.
CCS(=O)(=O)c1ncc(Cl)c(C(=O)NCc2ccc(OC)cc2)n1 was read as Vaccinia Venus -9.2%[7.34 µM], TbPYK inhibitor 3.9%, Vaccinia mCherry -16.9%[7.34 µM] and HCMV antiviral -96.5*.
`CC(=O)N1c2ccc(S(=O)(=O)NCC3CCC(C(=O)Nc4cccc(C)n4)CC3)cc2CC1C` (stereo unspecified) gave Vaccinia Venus 3.1%, TbPYK inhibitor -1.9%, Vaccinia mCherry -3.6%, LmPK inh 1.7% and HCMV antiviral -71.2*.
For CC1=CC(C)(C)N(S(=O)(=O)c2ccc(C)cc2)c2cc(C)ccc21 the results were Vaccinia Venus inconclusive, TbPYK inhibitor -11.9%, Vaccinia mCherry inconclusive, LmPK inh 12.8% and HCMV antiviral -84.7*.
`O=C(NCCOc1ccc(F)cc1)C1CCC(=O)N(CCCN2CCCC2=O)C1` (stereo unspecified) gave TbPYK inhibitor -6.6%, LmPK inh -2.3% and HCMV antiviral 0.0.

Screening results from PubChem BioAssay.
